# PubChem BioAssay AID1159580 (chemical genetic matrix, 2015)
# Several values for one entry are separate records, joined by “and”; a condition that tells them apart may be missing. Equal values may be shown once. Screen size: about 5,500 compounds; about 2,000 (36%) were called active. Roughly 18% stayed inconclusive and do not appear here. Some of the results follow. A number with no mark means an inactive call. Cut-off read from the data, not from the text of the source: active = normalized growth mostly below about 0.91 (no sharp cut-off); inconclusive = no clear call, values can overlap the other calls; inactive = mostly above about 0.92. Where a SMILES comes first, the peptide text is derived from it. [ ]: non-standard residue; d: D form. Orn = NCCC[CH](N)C(=O)O
# Assay: chemical genetic growth profiling, strain panel (AID 1159580);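 note: tested at 20 µM; growth read once vehicle control cultures reached saturation at 30 °C; 1 = growth at the plate median or of vehicle wells; lower values mean less growth of the strain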
# Conditions: S. cerevisiae deletion strains, growth OD
structure (smiles),measurement,setting,value
CC(C)CC1NC(=O)C(CCCN)NC(=O)C(C(C)C)NC(=O)C2CCCN2C(=O)C(Cc2ccccc2)NC(=O)C(CC(C)C)NC(=O)C(CCCN)NC(=O)C(C(C)C)NC(=O)C2CCCN2C(=O)C(Cc2ccccc2)NC1=O (stereo unspecified) (cyclo(FPV[Orn]LFPV[Orn]L); configuration not given here),normalized growth,"locus YAL013W, strain DEP1, hits give low values",1.01
same,normalized growth,"locus YAL021C, strain ccr4, hits give low values",0.995
same,normalized growth,"locus YAL026C, strain drs2, hits give low values",0.911
same,normalized growth,"locus YAL030W, strain snc1, hits give low values",1.03
same,normalized growth,"locus YBL061C, strain skt5, hits give low values",1.02
same,normalized growth,"locus YBR009C, strain hhf1, hits give low values",1.01
same,normalized growth,"locus YBR021W, strain FUR4, hits give low values",0.931
same,normalized growth,"locus YBR023C, strain chs3, hits give low values",1.01
same,normalized growth,"locus YBR171W, strain sec66, hits give low values",1.07
same,normalized growth,"locus YBR229C, strain ROT2, hits give low values",1.01
same,normalized growth,"locus YBR231C, strain swc5, hits give low values",0.934
same,normalized growth,"locus YBR279W, strain paf1, hits give low values",1.02
same,normalized growth,"locus YCL011C, strain gbp2, hits give low values",1.02
same,normalized growth,"locus YCL016C, strain dcc1, hits give low values",1
same,normalized growth,"locus YCL029C, strain bik1, hits give low values",0.986
same,normalized growth,"locus YCL061C, strain MRC1, hits give low values",1.03
same,normalized growth,"locus YCL069W, strain vba3, hits give low values",1.03
same,normalized growth,"locus YCR088W, strain abp1, hits give low values",1.03
same,normalized growth,"locus YDL005C, strain med2, hits give low values",1.02
same,normalized growth,"locus YDL035C, strain GPR1, hits give low values",0.992
same,normalized growth,"locus YDL040C, strain nat1, hits give low values",1.02
same,normalized growth,"locus YDL074C, strain BRE1, hits give low values",0.964
same,normalized growth,"locus YDL101C, strain DUN1, hits give low values",1
same,normalized growth,"locus YDL134C, strain PPH21, hits give low values",1.01
same,normalized growth,"locus YDL185W, strain tfp1, hits give low values",0.249 (active)
same,normalized growth,"locus YDL192W, strain arf1, hits give low values",0.104 (active)
same,normalized growth,"locus YDR001C, strain nth1, hits give low values",1.03
same,normalized growth,"locus YDR069C, strain doa4, hits give low values",0.905
same,normalized growth,"locus YDR101C, strain arx1, hits give low values",0.998
same,normalized growth,"locus YDR137W, strain rgp1, hits give low values",0.307 (active)
same,normalized growth,"locus YDR150W, strain NUM1, hits give low values",1.02
same,normalized growth,"locus YDR159W, strain sac3, hits give low values",1.02
same,normalized growth,"locus YDR162C, strain NBP2, hits give low values",1.01
same,normalized growth,"locus YDR195W, strain ref2",0.363 (active)
same,normalized growth,"locus YDR297W, strain sur2, hits give low values",1.03
same,normalized growth,"locus YDR318W, strain mcm21, hits give low values",1.01
same,normalized growth,"locus YDR334W, strain swr1, hits give low values",1.02
same,normalized growth,"locus YDR335W, strain msn5, hits give low values",1.05
same,normalized growth,"locus YDR388W, hits give low values",0.989
same,normalized growth,"locus YDR392W, strain spt3, hits give low values",0.963
same,normalized growth,"locus YDR502C, strain sam2, hits give low values",0.997
same,normalized growth,"locus YEL003W, strain gim4, hits give low values",1.01
same,normalized growth,"locus YEL037C, strain rad23, hits give low values",1.04
same,normalized growth,"locus YEL061C, strain CIN8 (second series), hits give low values",1.04
same,normalized growth,"locus YEL061C, strain CIN8, hits give low values",1.02
same,normalized growth,"locus YER015W, strain faa2, hits give low values",1.01
same,normalized growth,"locus YER016W, strain bim1, hits give low values",1.03
same,normalized growth,"locus YER110C, hits give low values",0.987
same,normalized growth,"locus YER111C, strain swi4, hits give low values",1.05
same,normalized growth,"locus YER155C, strain BEM2 (second series), hits give low values",0.775 (active)
same,normalized growth,"locus YER155C, strain BEM2, hits give low values",0.991
same,normalized growth,"locus YER167W, strain BCK2, hits give low values",1.02
same,normalized growth,"locus YFR010W, strain ubp6, hits give low values",1.01
same,normalized growth,"locus YGL078C, strain dbp3, hits give low values",0.993
same,normalized growth,"locus YGL167C, strain pmr1, hits give low values",1.04
same,normalized growth,"locus YGL173C, strain kem1, hits give low values",1.02
same,normalized growth,"locus YGL227W, strain vid30, hits give low values",1.05
same,normalized growth,"locus YGL240W, strain doc1, hits give low values",0.992
same,normalized growth,"locus YGL248W, strain PDE1, hits give low values",1.01
same,normalized growth,"locus YGL253W, strain hxk2, hits give low values",1.03
same,normalized growth,"locus YGR078C, strain PAC10, hits give low values",1.07
same,normalized growth,"locus YGR135W, strain pre9, hits give low values",0.981
same,normalized growth,"locus YGR229C, strain SMI1, hits give low values",0.844
same,normalized growth,"locus YGR252W, strain gcn5, hits give low values",0.924
same,normalized growth,"locus YHR013C, strain ard1, hits give low values",1.1
same,normalized growth,"locus YHR027C, strain rpn1, hits give low values",1.05
same,normalized growth,"locus YHR030C, strain SLT2, hits give low values",1 and 0.948
same,normalized growth,"locus YHR079C, strain IRE1 (second series), hits give low values",1.01
same,normalized growth,"locus YHR079C, strain IRE1, hits give low values",0.993
same,normalized growth,"locus YHR094C, strain hxt1, hits give low values",1.01
same,normalized growth,"locus YHR129C, strain ARP1, hits give low values",1.02
same,normalized growth,"locus YHR142W, strain chs7, hits give low values",1.02
same,normalized growth,"locus YIL066C, strain RNR3, hits give low values",0.999
same,normalized growth,"locus YIL073C, strain SPO22, hits give low values",1.52 [resistant] (active)
same,normalized growth,"locus YIL125W, strain kgd1, hits give low values",1
same,normalized growth,"locus YIR030C, strain dcg1, hits give low values",1
same,normalized growth,"locus YJL092W, strain hpr5, hits give low values",1.04
same,normalized growth,"locus YJL095W, strain BCK1 (second series), hits give low values",1.02
same,normalized growth,"locus YJL095W, strain BCK1, hits give low values",0.965 and 0.972
same,normalized growth,"locus YJL115W, strain asf1, hits give low values",1.07
same,normalized growth,"locus YJL129C, strain trk1, hits give low values",1.01
same,normalized growth,"locus YJL134W, strain LCB3, hits give low values",1.01
same,normalized growth,"locus YJL154C, strain vps35, hits give low values",1.01
same,normalized growth,"locus YJL164C, strain tpk1, hits give low values",1.03
same,normalized growth,"locus YJL166W, strain qcr8, hits give low values",1.02
same,normalized growth,"locus YJL168C, strain set2, hits give low values",1
same,normalized growth,"locus YJL187C, strain SWE1 (second series), hits give low values",0.992
same,normalized growth,"locus YJL187C, strain SWE1, hits give low values",1.04
same,normalized growth,"locus YJR043C, strain POL32, hits give low values",0.983
same,normalized growth,"locus YJR066W, strain TOR1, hits give low values",0.935
same,normalized growth,"locus YJR075W, strain HOC1, hits give low values",1.01
